HPGD block – HPGD (human) dehydrogenase inhibition | P15428 | purified HPGD, NADH fluorescence kinetic, PGE2 substrate | Potency, µM, inactives show at the top dose activity change, negative = inhibition, most hits filed as inhibitors | 150,000 tested, 4.3% active; also: potency is read from the fitted curve at half-maximal effect
Target sequence (P15428 whole entry, looked up): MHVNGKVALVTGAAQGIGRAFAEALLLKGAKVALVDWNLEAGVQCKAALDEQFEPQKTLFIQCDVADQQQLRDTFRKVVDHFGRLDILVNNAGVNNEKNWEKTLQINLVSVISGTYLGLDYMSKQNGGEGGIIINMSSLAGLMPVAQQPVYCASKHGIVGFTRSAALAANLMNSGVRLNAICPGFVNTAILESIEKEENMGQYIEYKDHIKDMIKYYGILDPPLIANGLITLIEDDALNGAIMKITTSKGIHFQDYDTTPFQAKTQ
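NADH formation kinetics: reaction with 30 uM PGE2 and 1 mM NAD+ (final), 20 nM enzyme, Tris-HCl pH 8 with Tween 20, after 15 min compound preincubation at room temperature. Fluorescence change, last versus first of five reads.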
ALDH1A1 block – blocks purified human ALDH1A1 activity; P00352; Purified ALDH1A1, NADH fluorescence, propionaldehyde substrate; Potency, µM (doses to about 75.3 µM), for inactives: at the top dose activity, negative = inhibition, actives largely listed as inhibitors; 220,000 tested, 7.3% active; AID 1030;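 also: potency is read from the fitted curve at half-maximal effect; plate controls were no enzyme wells and a reference inhibitor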
JMJD2E inh – JMJD2E (human) inhibition; Potency, µM (highest dose often 57.1 µM), without a hit: at the highest dose activity change, negative = inhibition, usual class: inhibitors; AID 2147; B2RXH2; 230,000 tested, 1.6% active; JMJD2E catalytic domain, FDH-coupled NADH fluorescence (FDH is formaldehyde dehydrogenase);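 also: potency is read from the fitted curve at half-maximal effect; 0% = wells with enzyme and -100% = buffer wells without enzyme; nearly all actives have a fitted effect of over 50% in size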
Target sequence (B2RXH2 1-337 limits assumed): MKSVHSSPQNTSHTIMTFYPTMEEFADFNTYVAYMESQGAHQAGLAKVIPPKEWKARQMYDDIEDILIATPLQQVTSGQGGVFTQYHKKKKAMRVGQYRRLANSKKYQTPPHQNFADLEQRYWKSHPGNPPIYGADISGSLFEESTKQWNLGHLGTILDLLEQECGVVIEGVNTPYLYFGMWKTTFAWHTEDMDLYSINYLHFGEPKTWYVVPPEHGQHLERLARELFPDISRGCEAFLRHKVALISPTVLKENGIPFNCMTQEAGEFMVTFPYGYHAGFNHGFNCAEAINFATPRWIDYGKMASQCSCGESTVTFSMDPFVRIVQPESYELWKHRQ
PNC assembly inh – inhibitors of perinucleolar compartment assembly | AID 2417 | 140,000 tested, 3.1% active | activity change (PNC), negative = inhibition, % at 10 µM | PC3M PTB-GFP, PNC prevalence imaging, 16 h; active compounds read low;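 active = readout at or below -70, meaning at least 70% loss of cells showing the perinucleolar compartment, a nuclear body marking cancer cells; inconclusive = readout between -30 and a set limit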;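 also: plate controls were DMSO wells for no effect and camptothecin positive control wells for full effect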
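Compounds are pinned in duplicate onto adhered PC3M cells stably expressing GFP-tagged PTB and incubated 16 h at 37 C. Cells are then fixed, nuclei stained with Hoechst, and PNC-positive cells counted.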
Active calls of the source: *; ? = inconclusive; . = no result given; [ ] = remark or other dose. An excerpt weighted towards active compounds, which were near 11% of everything screened. Unless noted, calls follow the shape of the dose curve; as a rule, active = well fitted inhibition curve with a large enough effect (not every such curve was filed as active); inconclusive = small, poorly fitted or top-dose-only effect, or another doubt; inactive = no such curve, though single readings can be large or run the other way. Unless noted, % is scaled to controls: 0 for no effect and ±100 for the full control effect.

SMILES	HPGD block	ALDH1A1 block	JMJD2E inh	PNC assembly inh
Cn1cccc1C(=O)N1CCC[C@@]2(CCN(Cc3ccccc3)C2)C1	-8%	-9%	.	.
Cc1cc(NC(=O)CSc2nnc(-c3ccncc3)n2N)ccc1Br	-12%	?	-1%	-89*
COCCNC(=O)c1cc2nc3c(c(C(F)(F)F)n2n1)CCc1ccccc1-3	.	-4%	?	.
COC(=O)/C=C1\SC(N2CCOCC2)=C(c2ccc(OC)cc2)C1=O	.	7.9µM*	-13%	.
CCOC(=O)C[n+]1c(C)sc2ccc(OC)cc21	20µM*	6.3µM*	-7%	-29
O=C(NCCN1C(=O)C2C3C=CC(C3)C2C1=O)Nc1ccc(Br)cc1 (stereo unspecified)	-11%	11µM*	-4%	?
COC(=O)C(NC(=O)c1ccc(C)cc1)(Nc1cccc(C)n1)C(F)(F)F (stereo unspecified)	-13%	2%	-7%	-100*
COc1ccc(C2=NCC(CSc3nnc(-c4ccc5c(c4)OCO5)o3)S2)cc1 (stereo unspecified)	22µM*	-16%	?	32
Cc1ccc(-c2csc3ncnc(SCC(=O)Nc4nnc(C)s4)c23)cc1	-7%	8%	4%	?
O=C(OCc1c(Cl)cccc1Cl)c1cccnc1	-6%	?	?	35
CN(C)c1ccc(C(=S)N2CCN(C(=S)Nc3cccc4ccccc34)CC2)cc1	.	16µM*	1%	.
Cc1cc(Br)c(OCc2ccc(C(=O)N/N=C3\CC4CC=CC34)cc2)c(Br)c1 (stereo unspecified)	13µM*	8.9µM*	?	21
Oc1ccc(N2CCN(C(c3cccs3)c3nnnn3CCc3ccccc3)CC2)cc1 (stereo unspecified)	-4%	25µM*	?	-29
Nc1ccnc(C(F)(F)F)c1C(=O)c1ccccc1	-9%	-7%	-3%	-82*
Nc1nc(SCC(=O)Nc2cc(-c3ccccc3)nn2-c2ccccc2)n[nH]1	-5%	10µM*	-5%	?
O=C(Nc1cccc(C(=O)N2CCCC2)c1)c1ccccc1Cl	-16%	4µM*	5%	-21
COC(=O)c1ccc(NC(=O)CCOc2ccccc2)cc1	.	-13%	?	.
Cc1cnc(SCc2ccc(Cl)cc2Cl)[nH]c1=O	.	.	-3%	.
CCCCCOc1ccc(/C=c2\sc3nc(=O)c(-c4ccccc4)nn3c2=O)cc1OC	-16%	11µM*	-2%	20
c1ccc(-c2cn3nc4c(nc3n2)CCCC4)cc1	-55%	?	32µM*	-6
C/C(N=NC(=[SH+])SCc1ccccc1)=C1\C=CC=CN1.[Cl][Cu]	3.5µM*	2.5µM*	.	.
CC(C)CN1CCc2nc(-c3ccccc3)c3c(c2CC1)COC(C)C3 (stereo unspecified)	.	9%[13.5 µM]	.	.
CCN1CCN(CCCNC(=O)c2cn(CCOC)c(=O)c3c2c2ccccc2n3C)CC1	?	?	?	-101*
O=C1Nc2ccccc2C(=O)N2CCC[C@@H]12	-3%	11%	11%	.
CC(C)NC(=O)N1CCC2(CC1)CCN(C(=O)c1cccc(F)c1)CC2	-15%	3%	.	.
SMILES	HPGD block	ALDH1A1 block	JMJD2E inh	PNC assembly inh
CCCNCc1cc(OC)c(OCCC)cc1Cl	-16%	-1%	0%	7
CCCCCCCCC/C=C/CC1CC(=O)OC1=O (stereo unspecified)	-16%	28µM*	.	.
Cc1cc(C)c2cc(CN(CCO)Cc3nnnn3Cc3ccc(F)cc3)c(=O)[nH]c2c1	3%	13µM*	?	-18
Cc1[nH][nH]c(=O)c1C(c1ccc(-c2ccc(Cl)c(C(=O)O)c2)o1)c1c(C)[nH][nH]c1=O	.	10µM*	13%	.
CC(=O)Nc1ccc(S(=O)(=O)N(C)c2ccc(O)cc2)cc1	-23%	?	-1%	-5
O=C(CCCN1C(=O)c2ccccc2C1=O)Nc1ccccn1	2%	-3%	-2%	?
CCOC(=O)C1=C(C)OC(N)=C(C#N)C1c1ccccc1 (stereo unspecified)	.	22µM*	1%	.
CCOC(=O)c1ccc(N2C(=O)CC(N3CCN(Cc4ccccc4)CC3)C2=O)cc1 (stereo unspecified)	-4%	28µM*	2%	5
Cc1ccc(-c2nnn(CC(=O)N(Cc3cccs3)C(C(=O)NC3CCCCC3)c3ccco3)n2)o1 (stereo unspecified)	-7%	1%	-1%	-28
COCCN(C(=O)CSc1nnc(-c2cccc(OC)c2)n1C)c1c(N)n(Cc2ccccc2)c(=O)[nH]c1=O	.	24%	8%	.
N#Cc1c(NC(=O)CCC(=O)O)sc2c1CCCC2	-1%	2%	-6%	33
CCNC(=S)N/N=C/c1ccccc1[N+](=O)[O-]	.	3%	7%	.
O=C1S/C(=C\c2ccc(N3CCOCC3)o2)C(=O)N1Cc1ccc(F)cc1	?	8.9µM*	-1%	45
CCN(CC)c1ccc(SS(=O)(=O)O)cc1	8.9µM*	13µM*	-16%	0
CCOC(=O)C1=C(O)C(=O)N(Cc2ccc(C(C)(C)C)cc2)CC1	.	14µM*	4%	.
CCCCCCCCCCCC(=O)N1CC(=O)NC(=O)C1	.	2%	-12%	.
COC(=O)Cn1nnc2c(cnn2-c2ccccc2)c1=O	.	-7%	-6%	.
CCOc1ccc(-n2c(C)cc(/C=C3/C(=N)N4C(=NC3=O)SN=C4S(C)(=O)=O)c2C)cc1	.	18µM*	?	.
CCCN(CCC)C(=O)[C@@H](CCC(=O)O)NC(=O)c1ccccc1	-7%	19%[20.9 µM]	-1%[25.5 µM]	.
Cc1cccc(/C(N)=N/OC(=O)c2cccnc2)c1	.	12%	9%	.
C[C@@H](O)CNC(C)(C)CC(=O)N[C@@H]1CCc2ccccc2N(Cc2ccc(-c3ccccc3-c3nn[nH]n3)cc2)C1=O	1%	5%	.	.
CC1(C)CC2CC(C)(CN2C(=O)COC(=O)Cn2[nH]c(=O)c3ccccc3c2=O)C1 (stereo unspecified)	-11%	-1%	-1%	-88*
Cc1sc(C(C2C(=O)CC(C)(C)CC2=O)C2C(=O)CC(C)(C)CC2=O)cc1[N+](=O)[O-]	.	13µM*	?	.
Cc1ccc(C(=O)CN2CCC(NC(=O)C3CCCCC3)CC2)cc1	-10%	14µM*	4%	39
CNC(=S)NC12CC3CC(CC(C3)C1)C2	.	-9%	1%	.
SMILES	HPGD block	ALDH1A1 block	JMJD2E inh	PNC assembly inh
CC1(C)CC2C1CCC1(C)OC1CCC2(C)O (stereo unspecified)	-2%	5%	19%	.
N#Cc1ccc(CS(=O)(=O)c2nnnn2-c2ccccc2)cc1	-5%	0.79µM*	-6%	.
COC(=O)COc1cc(Br)c(/C=C2/SC(=O)N(CC(=O)N3CCCC3)C2=O)cc1OC	-23%	20µM*	-25%	-4
O=c1c(-c2ccco2)[n+]([O-])c2ccccc2n1OCc1ccccc1	?	22µM*	?	10
CC(=O)N(/N=C1\Sc2ccccc2C1=O)c1cccc(C)c1	3.5µM*	?	0%	?
CC(NC(=O)c1ccc(C(C)(C)C)cc1)C(=O)O (stereo unspecified)	-8%	14%	-13%	-3
CCCC1C2C(=O)N(c3ccccc3)C(=O)C2ON1c1ccccc1 (stereo unspecified)	-11%	-12%	6%	42
Oc1ccc(N2CCN(C(=S)NCCc3ccccc3)CC2)cc1	-13%	11µM*	-25%	1
COc1ccc(/C=C(\C#N)C(=O)OCC(=O)Nc2ccc(C(C)(C)C)cc2)cc1	?	22µM*	3%	-17
CCC(C)(C)NC(=O)c1cc(S(=O)(=O)N2CCCCC2)ccc1N1CCOCC1	.	2%	1%	.
COC(=O)CC1[C@@]2(C)C[C@@]34OC5(C)OC6(CC[C@@]7(C)C(c8ccoc8)OC(=O)C(C(C)=O)C7[C@]6(O5)C(O)[C@@]3(O)C2O)[C@]14C (stereo partly specified)	-4%	-3%	-9%	.
O=C(Nc1ccc(F)cc1)c1ccc(COc2ccccc2)cc1	-11%	3%	1%	?
CC(=O)Nc1ccc(S(=O)(=O)N(c2cccnc2)S(=O)(=O)c2ccc(NC(C)=O)cc2)cc1	11µM*	-3%	4%	-18

Screens: PubChem BioAssay, National Center for Advancing Translational Sciences (NCATS)
